Shown are actives, neighbours in structure and some others; about 4.5% of the full set was active somewhere.
TIM10 inh: growth inhibitors of isogenic TIM10 control yeast, primary screen, counter-screen for tim10-1 yeast inhibitor project, luminescence, uHTS; AID 463195, 2010; S. cerevisiae TIM10 strain growth, BacTiter-Glo luminescence, 24 h; 330,000 tested, 1.4% active; inhibition, % at 10 µM;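 active = inhibition of 40% or more at the single tested concentration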;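 note: wild-type TIM10 isogenic control strain grown at permissive 25 °C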
PfHsp90 set2: growth inhibition of PfHsp90-expressing yeast, primary screen, antimalarial PfHsp90 inhibitor project, S. cerevisiae, BacTiter-Glo luminescence, single point, set 2; BacTiter-Glo ATP, 48 h; yeast lacking PDR1 and PDR3 efflux regulators; 310,000 tested, 0.32% active; inhibition, % at 9.4 µM; AID 504621, 2011;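 active = every replicate shows inhibition above about 80%, whatever the replicate mean, limit read from the data; inconclusive = mean inhibition reaches the set limit but some replicate falls short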
tim23-1 inh: growth inhibitors of tim23-1 mutant yeast, primary screen, luminescence, uHTS; inhibition, % at 20 µM; S. cerevisiae tim23-1 growth, BacTiter-Glo luminescence, 24 h; 330,000 tested, 1.3% active;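 active = growth inhibition of the mutant yeast at or above 50%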;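 note: temperature-sensitive mutant grown at 25 °C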
NALP3 yeast inh: NALP3 inflammasome inhibitors in reconstituted yeast, primary screen, luminescence, uHTS. AID 2825, 2010. inhibition, % at 10 µM. Yeast reconstituted NLRP3/ASC/caspase-1, beta-gal luminescence, 24 h. 330,000 tested, 0.39% active;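 active = inhibition of 50% or more; inactive = inhibition below 50%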
tim10-1 inh: growth inhibitors of tim10-1 mutant yeast, primary screen, luminescence, uHTS | S. cerevisiae tim10-1 ts strain growth, BacTiter-Glo, 24 h | AID 463190, 2010 | 330,000 tested, 2.2% active | inhibition, % at 20 µM;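 active = inhibition of at least 40%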;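 note: mutant grown at 25 °C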
SKKanGAS inh: S. pyogenes SKKanGAS growth inhibitors in kanamycin, primary screen, streptokinase expression inhibitor project, SKKanGAS strain, BacTiter-Glo luminescence; 6 h; inhibition, % at 7.5 µM; 300,000 tested, 1.3% active; AID 1662, 2009;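 active = mean replicate score, as percent of positive control median, at least 50; inconclusive = mean below 50 but one replicate at or above 50; inactive = mean and every replicate below 50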;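 note: strain carries kanamycin resistance gene driven by streptokinase promoter and grows in 40 µg/ml kanamycin; loss of luminescence reflects streptokinase promoter inhibition or plain growth inhibition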
tim10-1 conf: growth inhibitors of tim10-1 mutant yeast, confirmation, single concentration, luminescence, S. cerevisiae; inhibition, % at 20 µM; shares compounds with tim10-1 inh; 7,400 tested, 56% active; S. cerevisiae tim10-1 ts strain growth, BacTiter-Glo, 24 h;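 active = inhibition of yeast growth at or above a set limit in either of two repeat tests at 20 µM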;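 note: tim10-1 mutant grown at permissive 25 °C to find synthetic lethal compounds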
TIM10 conf: growth inhibitors of wild-type TIM10 yeast, confirmation, counter-screen for tim10-1 synthetic lethality project, single concentration, luminescence, S. cerevisiae; AID 463215, 2010; inhibition, % at 10 µM; S. cerevisiae tim10 strain growth, BacTiter-Glo luminescence, 24 h; shares compounds with TIM10 inh; 4,600 tested, 63% active;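 active = inhibition of yeast growth at or above a set limit in either of two replicates at 10 µM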; note: this counterscreen used the strain with wild-type TIM10
Large screens that a line does not name were inactive (follow-up assays come after a bar, where shown).

Cc1ccc(OCc2cc(C(=O)N3CCC(c4ccccc4Cl)C3)no2)cc1C (centres undefined)	none
O=C(COC(=O)c1n[nH]c(=O)c2ccccc12)Nc1cccc(S(=O)(=O)N2CCOCC2)c1	none (no result: TIM10 inh, tim23-1 inh, NALP3 yeast inh, tim10-1 inh, SKKanGAS inh)
O=C(COC(=O)CNC(=O)c1ccccc1)NC1CCCC1	none (no result: PfHsp90 set2, SKKanGAS inh)
CS(=O)(=O)N(CC(=O)Nc1ccc(S(=O)(=O)N2CCCC2)cc1)c1cccc(F)c1	none
CCOC(=O)c1ccc(NC(=S)N2CCSC2c2ccc(Br)cc2)cc1 (centres undefined)	tim10-1 inh 40 | tim10-1 conf inactive
NNc1nc2sc3c(c2c(=O)n1-c1ccccc1)CCCC3	TIM10 inh 57, tim10-1 inh 49 | tim10-1 conf 39 | TIM10 conf 67
Cc1c(C(=O)OC2CCCCC2)sc2nc[nH]c(=O)c12	tim10-1 inh 40 | tim10-1 conf inactive
CCOc1c(OC(C)=O)ccc(/C=C/c2ccc3cccc(OC)c3n2)c1[N+](=O)[O-]	none
CCOC(=O)C(C(=O)OCC)C(Nc1ccccc1)c1ccccc1 (centres undefined)	TIM10 inh 42.8, tim10-1 inh 60.8 | tim10-1 conf 50.4 | TIM10 conf inactive
CCOC(=O)c1sc(=NC(=O)c2ccc(F)cc2)n(C)c1C	none
O=C(Nc1nc2ccccc2[nH]1)C12CC3CC(CC(C3)C1)C2	none
CCN1C[C@@H]2[C@@H]3C(=O)N(Cc4ccccc4)C(=O)[C@@H]3[C@](CC)(C1=O)N2C(=O)c1ccccc1	none (no result: TIM10 inh, tim23-1 inh, NALP3 yeast inh, tim10-1 inh, SKKanGAS inh)
N#Cc1ccccc1OCC(=O)Nc1cccc(S(=O)(=O)N2CCCC2)c1	none (no result: SKKanGAS inh)
CCOC(=O)C1(S(=O)(=O)c2ccc(Cl)cc2)CCN(Cc2ccc(C)cc2)CC1	tim10-1 inh 50 | tim10-1 conf inactive
O=C(Nc1ccc(Cl)c(Cl)c1)C1=Cc2ccccc2OC1	TIM10 inh 49.6, tim10-1 inh 40.4, SKKanGAS inh 75.5 | tim10-1 conf 53.0 | TIM10 conf 60.2
O=c1oc2ccccc2c(Nc2ccccc2O)c1[N+](=O)[O-]	none
CCN(CC)C(=O)c1ccc(CS(=O)(=O)Cc2ccccc2)cc1	none
CN(C)S(=O)(=O)Oc1cccc(C(=O)Nc2cccc(Cl)c2)c1	TIM10 inh 77.0, tim10-1 inh 55.4 (no result: PfHsp90 set2) | tim10-1 conf 46.3 | TIM10 conf 72.3
COc1ccccc1C(=O)Nc1ccc(C(=O)O)cc1	none (no result: PfHsp90 set2)
N#Cc1c(N)nc(SCC(=O)C23CC4CC(CC(C4)C2)C3)c(C#N)c1-c1ccc(Cl)cc1	tim10-1 inh 45 | tim10-1 conf 43
Nn1c(Nc2ccccc2)nc2sc3c(c2c1=O)CCCC3	TIM10 inh 51, tim10-1 inh 45 | tim10-1 conf inactive | TIM10 conf inactive
COc1ccccc1NS(=O)(=O)c1ccc(C(=O)Nc2ncccc2O)cc1	none (no result: SKKanGAS inh)
N#Cc1ccc(N2Cc3ccccc3C2=NC(=O)c2cccs2)cc1	tim10-1 inh 51 | tim10-1 conf 39
N#CC1=C(SCC(=O)c2ccccc2)NC2=C(C(=O)CCC2)C1c1ccco1 (centres undefined)	tim10-1 inh 49 | tim10-1 conf inactive
OCC1CCCN(c2nc(CN3CCCCC3)nc3scc(-c4ccccc4)c23)C1 (centres undefined)	tim10-1 inh 40 | tim10-1 conf inactive
